Assay results from PubChem BioAssay (NCATS).
Several values for one entry are separate records, joined by “and”; a condition that tells them apart may be missing. Identical values can stand only once. Inconclusive results are not listed. A structure can be active in one record and inactive in another. Activity calls are given as the source filed them. The call rests on the fitted dose curve; in most records, active means well fitted curve in the direction sought with a large enough effect; inconclusive means small, poorly fitted or top-dose-only effect, or another doubt; inactive means no such curve, though single readings can be large; an effect the other way counts as inactive or inconclusive.

Columns and labels:
HaCat = assay: Cytotoxic Profiling of Annotated Libraries Using Quantitative High-Throughput Screening (AID 1296008); settings: Five cell lines viability, CellTiter-Glo ATP luminescence, 48-72 h; max response: stronger effect = lower value; further: nearly all actives have a fitted effect of over 60% in size
Procedure, shortened: (§1)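 Cells exposed to compounds for 48 or 72 hr at 37 degrees Celsius. Viability read as ATP-coupled luminescence with CellTiter-Glo after 10 min at room temperature.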

KB-3-1 = assay: as above; settings: Five cell lines viability, CellTiter-Glo ATP luminescence, 48-72 h; max response: stronger effect = lower value
Procedure, shortened: as §1

NIH3T3 = assay: as above; settings: Five cell lines viability, CellTiter-Glo ATP luminescence, 48-72 h; max response: stronger effect = lower value
Procedure, shortened: as §1

MCC-26 = assay: qHTS assay to identify novel small-molecules to repurpose for Merkel cell carcinoma treatment (AID 1296009); settings: MCC and control cell lines, CellTiter-Glo viability, 72 h; series mostly up to 46 µM; further: nearly all actives have a fitted effect of over 60% in size
Procedure, shortened: (§2)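 Dose-response viability screen; 72 hr exposure at 37 degree celsius; CellTiter-Glo added, 10 min room temperature, luminescence read; RLUs scaled between no-cell and DMSO wells.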

MKL-1 = assay: as above; settings: MCC and control cell lines, CellTiter-Glo viability, 72 h; series mostly up to 46 µM
Procedure, shortened: as §2

MKL-2 = assay: as above; settings: MCC and control cell lines, CellTiter-Glo viability, 72 h; series mostly up to 46 µM
Procedure, shortened: as §2

CAOV3 = assay: Primary qHTS to identify gynecologic anti-cancer compounds using libraries of approved drugs and bioactive compounds (AID 1345084); settings: Gynecologic cancer cell panel viability, ATPlite luminescence, 48 h; series mostly up to 57.5 µM; further: nearly all actives have a fitted effect of over 55% in size
Procedure, shortened: (§3)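 48 h compound exposure at 37 C, 5% CO2; five-point qHTS. ATPlite luminescence readout of cell ATP.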

CASKI = assay: as above; settings: Gynecologic cancer cell panel viability, ATPlite luminescence, 48 h; series mostly up to 57.5 µM
Procedure, shortened: as §3

Es-2 = assay: as above; settings: Gynecologic cancer cell panel viability, ATPlite luminescence, 48 h; series mostly up to 57.5 µM
Procedure, shortened: as §3

C33A = assay: as above; settings: Gynecologic cancer cell panel viability, ATPlite luminescence, 48 h; series mostly up to 57.5 µM
Procedure, shortened: as §3

OV90 = assay: as above; settings: Gynecologic cancer cell panel viability, ATPlite luminescence, 48 h; series mostly up to 57.5 µM
Procedure, shortened: as §3

HeLa = assay: as above; settings: Gynecologic cancer cell panel viability, ATPlite luminescence, 48 h; series mostly up to 57.5 µM
Procedure, shortened: as §3

Hek293T = assay: as above; settings: Gynecologic cancer cell panel viability, ATPlite luminescence, 48 h, control line for the selectivity index; series mostly up to 57.5 µM
Procedure, shortened: as §3

JEG-3 = assay: as above; settings: Gynecologic cancer cell panel viability, ATPlite luminescence, 48 h; series mostly up to 57.5 µM
Procedure, shortened: as §3

MCC-13 = assay: qHTS assay to identify novel small-molecules to repurpose for Merkel cell carcinoma treatment (AID 1296009); settings: MCC and control cell lines, CellTiter-Glo viability, 72 h; series mostly up to 46 µM; further: nearly all actives have a fitted effect of over 60% in size
Procedure, shortened: as §2

UISO = assay: as above; settings: MCC and control cell lines, CellTiter-Glo viability, 72 h; series mostly up to 46 µM
Procedure, shortened: as §2

WaGa = assay: as above; settings: MCC and control cell lines, CellTiter-Glo viability, 72 h; series mostly up to 46 µM
Procedure, shortened: as §2
On the % scale 0 is the no-effect control and ±100 the full control effect; potency means the concentration at half of the fitted maximal effect.

Nc1nc(N)c2nc(CNc3ccc(C(=O)NC(CCC(=O)O)C(=O)O)cc3)cnc2n1 (stereo not drawn)
active: Potency (KB-3-1) 0.0332 µM | Potency (NIH3T3) 0.0935 µM
inactive: max response (HaCat) 4.29% | Potency (MCC-26) | Potency (MKL-1) | Potency (MKL-2)

CC(C)(C)C(=O)OCOP(=O)(COCCn1cnc2c(N)ncnc21)OCOC(=O)C(C)(C)C
inactive: Potency (CASKI)
active: Potency (CAOV3) 12.6 µM | Potency (Es-2) 7.08 µM

CO[C@@]12[C@H](COC(N)=O)C3=C(C(=O)C(C)=C(N)C3=O)N1C[C@@H]1N[C@@H]12
active: Potency (CAOV3) 3.55 µM | Potency (CASKI) 8.91 µM | Potency (Es-2) 4.47 µM | Potency (OV90) 17.8 µM
inactive: Potency (C33A)

CN1CCN(c2c(F)cc3c(=O)c(C(=O)O)cn(CCF)c3c2F)CC1
inactive: Potency (C33A) | Potency (CAOV3) | Potency (CASKI) | Potency (Es-2) | Potency (HeLa) | Potency (Hek293T) | Potency (JEG-3) | Potency (OV90)

CCCCc1oc2ccc(NS(C)(=O)=O)cc2c1C(=O)c1ccc(OCCCN(CCCC)CCCC)cc1
inactive: Potency (MCC-13) | Potency (MCC-26) | Potency (HeLa) | Potency (JEG-3)
active: Potency (HaCat) 23.7 µM | Potency (KB-3-1) 23.1 µM | Potency (NIH3T3) 9.44 µM | Potency (MKL-2) 13.2 µM and 4.73 µM

Nc1[nH]c(=O)ncc1F
inactive: Potency (C33A) | Potency (CAOV3) | Potency (CASKI) | Potency (Es-2) | Potency (HeLa) | Potency (Hek293T) | Potency (JEG-3) | Potency (OV90)

CCCc1nc(C)c2c(=O)[nH]c(-c3cc(S(=O)(=O)N4CCN(CC)CC4)ccc3OCC)nn12
inactive: Potency (C33A) | Potency (CAOV3) | Potency (CASKI) | Potency (Es-2) | Potency (Hek293T) | Potency (JEG-3) | Potency (OV90)

CC[C@H](C)C(=O)O[C@H]1C[C@@H](C)C=C2C=C[C@H](C)[C@H](CC[C@@H]3C[C@@H](O)CC(=O)O3)[C@H]21
active: Potency (HaCat) 11.8 µM | Potency (MCC-13) 21.1 µM | Potency (UISO) 9.44 µM and 20.9 µM
inactive: max response (NIH3T3) -16.3% | Potency (MCC-26) | Potency (WaGa) | Potency (C33A) | Potency (CAOV3) | Potency (CASKI) | Potency (Es-2) | Potency (Hek293T) | Potency (JEG-3) | Potency (OV90)
23.7 µM (active) and inactive: Potency (MKL-1)

COc1cc2nc(N3CCCN(C)CC3)nc(NC3CCN(Cc4ccccc4)CC3)c2cc1OC
active: Potency (MCC-26) 23.5 µM | Potency (MKL-1) 2.96 µM | Potency (MKL-2) 1.32 µM | Potency (UISO) 14.8 µM
